Holding throughout (assay): NCI-60 one-dose screen, 48 h (100 = growth as untreated, 0 = no growth, -100 = all killed)
Common to all, as to settings: 10 µM

Assay [1] has as its system NCI-H23 lung.
In assay [2] the test system is NCI-H226 lung.
Assay [3] relates to NCI-H322M lung.
Assay [4] concerns HOP-62 NSCLC.
Assay [5] concerns NCI-H460 lung.
For assay [6], the system named is HOP-92 NSCLC.
For assay [7], the system named is NCI-H522 lung.
In assay [8] the test system is A549/ATCC NSCLC.
The subject of assay [9] is 786-0 renal.
Assay [10] deals with COLO 205 colon.

Compounds without any hit were thinned out: in the full panel of roughly 83,000, 20% have a hit.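 Cells were grown in 96-well plates and exposed to the test compound at a single concentration for 48 hours; results are reported as percent growth, with values below 10 considered active.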 Values without a mark were called inactive. Calls of active or inactive are those of the source.

The source of these data is PubChem BioAssay (NCI).

Turning to `CC1=C(C(=O)OC(C)C)C(c2ccc(O)cc2)NC(=S)N1` (stereo not given), the growth in assay [1] is 98.8%; in assay [2] it was 99.2%; in assay [3] it was 102%; in assay [4] it was 104%; in assay [5], 124%; in assay [6], 112%. In addition, the growth is 93.1% in assay [7], 109% in assay [8], 95.7% in assay [9] and 119% in [10].
As for `COc1nccnc1NS(=O)(=O)c1ccc(NC2=C(Cl)C(=O)c3nc(C)ccc3C2=O)cc1`, the growth in assay [1] was 83.7%; in assay [2], 93.4%; in assay [3] it was 101%; in assay [4] it was 101%; in [5] it was 118%; in assay [6], 116%. In addition, the growth is 88% in [7], 105% in [8], 99.9% in assay [9] and 134% in assay [10].
Take `CC1=C(c2cc(-c3ccc(Cl)cc3)c(C#N)c(N)n2)C(c2ccccc2)NC(=S)N1` (stereo not given): the growth in assay [1] is 76.1%; in [2], 64.4%; in assay [3] it was 96.4%; in assay [4], 81.3%; in assay [5] it was 82.6%; in assay [6], 105%. Moreover, the growth in assay [7] was 49.4%; in assay [8], 90.1%; in assay [9], 67%; in [10], 80.5%.
Take `O=C(c1ccc(O)cc1)C1[C@H](c2ccccc2Br)[C@@H](c2ccccc2)NC12C(=O)Nc1ccc(Cl)cc12` (stereo not given in full): the growth in [1] is -34.8% (active); in [2], -7.3% (active); in assay [3], 27%; in assay [4], 6.01% (active); in assay [5], 9.99% (active); in assay [6], -1.49% (active). Further, the growth was -47.1% (active) in [7], -4.7% (active) in assay [8], 2.9% (active) in [9] and -76.9% (active) in [10].
In the case of `CN1CCN(c2ccc(C(=O)/C=C/c3cc(Br)ccc3F)cc2)CC1`, the growth in assay [1] is 49.4%; in assay [2], 61.6%; in [3], 93.3%; in assay [4], 77.1%; in assay [5] it was 67.2%; in [6], 31.6%. The growth in assay [7] was 66.4%; in assay [8] it was 28.5%; in [9], 27.1%; in assay [10], 34.8%.
Consider `CN(CCO)c1oc(-c2ccccc2)nc1[P+](c1ccccc1)(c1ccccc1)c1ccccc1`, for which the growth in assay [1] was -5.17% (active); in assay [2] it was -11.8% (active); in assay [3], 19.8%; in assay [4], 13.2%; in assay [5], 6.61% (active); in assay [6], -24.2% (active). For the same compound, the growth was -9.01% (active) in [7], 22.3% in assay [8], 14.2% in assay [9] and -59.6% (active) in [10].
On to `COc1cc(Cn2c(C(F)(F)F)cc3c(Cl)ncnc32)ccn1`, for which the growth in [1] is -66.6% (active); in assay [2] it was 72.2%; in assay [3], -73.3% (active); in [4], 32.1%; in assay [5], 2.75% (active); in [6], 49.1%. Further, the growth in assay [7] was 56%; in assay [8], 92.6%; in [9], 93.3%; in assay [10], 79.9%.
Regarding `O=C(CSc1nnc(-c2ccc3nc(-c4ccc(Cl)cc4)[nH]c3c2)o1)Nc1ccc(Br)cc1`, the growth in [1] was -82.9% (active); in assay [2], -62.9% (active); in [3], -40.8% (active); in [4], -66.9% (active); in [5], -82.7% (active); in assay [6], -11.3% (active). The growth in [7] was -67.9% (active); in assay [8], -54.9% (active); in assay [9] it was -74.9% (active); in assay [10], 0.691% (active).
As to `Cc1ccc(-c2nc(Nc3ccc(C)c(S(N)(=O)=O)c3)c3ccccc3n2)cc1`, the growth in [1] is 79%; in assay [2], 84.1%; in assay [3] it was 79.7%; in [4] it was 96.3%; in assay [5] it was 11.9%; in assay [6], 104%. The growth is 112% in assay [7], 43.4% in assay [8], 33.7% in assay [9] and 90.5% in [10].
Consider `O=C(CNc1nc(-c2ccccc2)cs1)Nc1ccc(Cl)cc1[N+](=O)[O-]`, for which the growth in [1] was -57.3% (active); in [2], -54.2% (active); in assay [3], 35.7%; in assay [4], -27.7% (active); in assay [5], 5.09% (active); in assay [6], -14.2% (active). Besides, the growth in assay [7] was -82.8% (active); in assay [8], 12.6%; in assay [9], 4.95% (active); in assay [10] it was -64.7% (active).
In the case of `CN(C(=O)c1ccc(C(C)(C)C)cc1)c1sc2c(c1C#N)CCC(=O)C2`, the growth in [1] is -29.1% (active); in assay [2], 62.6%; in assay [3] it was 88.4%; in assay [4], 34.6%; in assay [5], 35.6%; in assay [6] it was 21.9%. The growth in assay [7] was -45.8% (active); in [8], 91.5%; in assay [9] it was 50.3%; in assay [10] it was 80.7%.
Turning to `CCCCSc1nc(Nc2ccc(/C(C)=N/NC(N)=S)cc2)c(C#N)c(-c2ccc(OC)cc2)n1`, the growth in assay [1] was 31.4%; in assay [2], -6.28% (active); in [3] it was 74.8%; in [4], 54.4%; in assay [5], 46.5%; in assay [6], -4.59% (active). The growth in [7] is 85.7%; in [8], 47.4%; in assay [9], -71.5% (active); in [10] it was 125%.
As to `C#CCNC(=O)CCC(=O)OC[C@]12CC[C@@H](C(=C)C)[C@@H]1C1CC[C@@H]3[C@@]4(C)CCCNC(C)(C)[C@@H]4CC[C@@]3(C)[C@]1(C)CC2` (stereo not given in full), the growth was -91.8% (active) in assay [1]; -80.8% (active) in assay [2]; 39.2% in [3]; -23.9% (active) in [4]; -74% (active) in assay [5]; -14.4% (active) in assay [6]. Also, the growth in assay [7] is -82.7% (active); in assay [8] it was -76.5% (active); in [9], -58.3% (active); in assay [10] it was -83% (active).
